The values below come from PubChem BioAssay AID1346428 (National Center for Advancing Translational Sciences (NCATS), 2018).

Hit rate of the full screen: of about 48,000 compounds, about 1,200 (2.5%) were called active. About 2% were inconclusive and are not listed. Shown is part of a subset that was picked to be rich in actives. Values without a mark were called inactive.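 Rule for the calls: active = activation of at least 60% and not above a set upper limit (about 1 call in 100 departs from these limits); inconclusive = activation of 40% to 60%, or above that upper limit; inactive = activation under 40%.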

Sequence of Probable G-protein coupled receptor 32 (Homo sapiens) (O75388 whole entry, looked up): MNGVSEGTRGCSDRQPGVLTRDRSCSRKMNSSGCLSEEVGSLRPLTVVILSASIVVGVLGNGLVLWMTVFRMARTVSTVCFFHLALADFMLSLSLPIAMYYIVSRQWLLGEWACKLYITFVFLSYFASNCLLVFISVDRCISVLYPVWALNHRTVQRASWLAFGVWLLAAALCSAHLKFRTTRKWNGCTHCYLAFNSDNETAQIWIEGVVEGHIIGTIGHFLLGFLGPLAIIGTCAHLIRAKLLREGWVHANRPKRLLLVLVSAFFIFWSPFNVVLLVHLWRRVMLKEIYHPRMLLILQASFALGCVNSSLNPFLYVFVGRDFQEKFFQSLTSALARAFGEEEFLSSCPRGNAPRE

This test concerns the target Probable G-protein coupled receptor 32 (Homo sapiens) (UniProt O75388). Kind of test: qHTS for Agonists of Human Resolvin D1 Receptor DRV1. Conditions: CHO-K1 GPR32 beta-arrestin PathHunter luminescence, 90 min; at 76.9 µM; stronger effect = higher value; zero percent set by DMSO-only wells. An excerpt: Endogenous resolution of inflammation is known to be transduced through various GPCRs and their natural mediators of lipid nature. Resolvin D1 (RvD1) is one of the active players in resolution of acute inflammation through regulation of anti-inflammatory pathways; it is known to enhance phagocytosis of human macrophages, limits neutrophils infiltration, etc. […] The search for GPR32-activating small molecules with anti-inflammatory effects similar to its natural omega-3 derivative ligand in order to use them as research tools for further studies of inflammation and its resolution was the goal of this screening project. For primary screening assay, we used CHO-K1 GPR32 beta-arrestin cell line (DiscoveRx, #93-0321C2A) and the PathHunter(R) beta-Arrestin Assay (DiscoveRx) which measures recruitment of beta-arrestin to the GPR32 and generates chemiluminescent signal. These engineered cells stably transfected with GPR32 co-express GPR32-fused small 42-amino acid fragment of beta-Gal called ProLinktrade mark, and […] -tagged beta-Arrestin fusion protein. When GPR32 is activated by a ligand, it stimulates binding of beta -Arrestin to ProLink-tagged GPR32, and two parts of beta-Gal complement forming a functional enzyme. Upon substrate (PathHunter(R) Detection reagent) addition, beta-Gal hydrolyzes it and generates a chemiluminescent signal.
The cells were thawed and plated in thawing media containing F-12 HAM (Invitrogen, #11765-054), 10% FBS (Invitrogen, #10082), 1x Glutamine, and 1x Pen/Strep onto the 175-mm flask for 24 hours. Then, thawing media was replaced with Growth media which contains 800microg/mL Geneticin (Invitrogen, #10131) and 300microg/mL Hygromycin B (Invitrogen, #10687) in addition to described above. For the assay, the cells were harvested at ~80% confluent stage with Cell Dissociation buffer (Gibco, #13151), and seeded at 2,500 cells/ 3microL/well in assay media (PathHunter(R) Cell Plating Reagent, DiscoverX, #93-0563R1B) using MultiDrop Combi dispenser (Thermo Scientific, Logan, UT) onto white solid bottom tissue culture-treated 1536-well plates (Greiner # 789173-F) and allowed to attach overnight at 37 degrees C, 95% humidity, 5% CO2, . Next, 23nL/well of compound solutions in DMSO were added with a Pin Tool (Kalypsis, San Diego, CA) to the assay plates. As the basal control (EC0), 23 nL/well of DMSO was used on each plate. The cells were incubated in the presence of compounds or DMSO for 90 minutes at 37 degrees C, 5% CO2. Subsequently, 1.5microL/well of PathHunter(R) Detection Reagent prepared per the manufacturer's instructions was added to the assay plates with BioRAPTR FRDtrade mark dispenser (Beckman Coulter, San Francisco, CA) and incubated for 1 hour at ambient temperature prior to the measurement of the luminescent signal on ViewLux(R) uHTS Microplate Imager (Perkin Elmer, Waltham, MA).
(qHTS replaces the single test concentration by a dilution series.)
Consider `CCCCn1cc(S(=O)(=O)c2ccc(OCC)cc2)c(=O)c2cc(OC)c(OC)cc21`, for which the activation is -26%.

Turning to `CC(Nc1ccc(-c2nc(-c3ccco3)no2)cc1[N+](=O)[O-])c1ccccc1` (stereo not given), the activation was -14.5%.

With `Cc1cccc(NC(=O)Cn2nc(-c3ccc(Cl)cc3)c3ccccc3c2=O)c1`, the activation is -2.07%.

For the compound `CCCCCCc1ccc(O)cc1O`, the activation is 89.2% (active).

As to `CCOc1cccc(NC(=O)CSc2ncc(-c3ccc(Cl)cc3)[nH]2)c1`, the activation was -15.1%.

`Cc1[nH]c2ccccc2c1C(c1ccccc1)c1cccs1` (stereo not given): the activation is 73.6% (active).

As to `Cc1ccc(C)c(N2CCN(C(=O)Cc3c(C(=O)O)c(C)cn3C)CC2)c1`, the activation was -4.29%.

Regarding `CCc1ccccc1NC(=O)N1CCC2(CC1)Oc1ccccc1C(=O)N2Cc1ccccc1F`, the activation is -16.7%.

As for `CSc1ccc(CCNC(=O)c2ccc3c(c2)nc2n3CCOC2)cc1`, the activation was -8.85%.

For `COC(=O)c1cc(S(=O)(=O)N2CCN(c3cc(Cl)ccc3C)CC2)c[nH]1`, the activation is 13.7%.

Regarding `O=C(Nc1nnc(C2CC(=O)N(c3ccc(Cl)cc3)C2)s1)c1ccco1` (stereo not given), the activation is -14.5%.

Turning to `COC(=O)c1ccc(NC(=O)CCc2c(C)nc3c(c(C)nn3-c3ccc(C)cc3)c2C)cc1`, the activation is -18.2%.

As to `COc1cccc(NC(=O)Nc2ccc3c(c2)N(C)C(=O)c2ccccc2S3)c1`, the activation is 4.16%.

For the compound `Cc1ccc(C)c(N2CCN(CCCNC(=O)Nc3ccc(Cl)cc3)CC2)c1`, the activation was 37.2%.

Consider `CCC(=O)N1CCc2cc(S(=O)(=O)NC(C(=O)NCCc3ccc(C)cc3)C(C)C)ccc21` (stereo not given), for which the activation was -8.05%.

In the case of `O=C(CSc1ncc(-c2ccccc2)[nH]1)Nc1ccc(F)cc1F`, the activation is -23.6%.

Take `Cc1cccc(OCCCC(=O)Nc2sc3c(c2C(N)=O)CCC(C)C3)c1` (stereo not given): the activation is 70.3% (active).

Consider `Cc1cccc(-n2ncc(C(=O)N3CCc4ccccc4C3)c2C2CCN(C(=O)OC(C)(C)C)CC2)c1`, for which the activation was -17.8%.

With `CC1=C(c2ccc(C)cc2)S(=O)(=O)NC1=NCCCN1CCN(c2cc(C)ccc2C)CC1`, the activation was 84.3% (active).

Consider `COc1cc(OC)cc(C(=O)Nc2ccc3nc(Nc4cccc(C(F)(F)F)c4)cc(C)c3c2)c1`, for which the activation is -9.34%.

As to `CCN(CC)CCNC(=O)c1cc2c(=O)oc3ccc(C)cc3c2s1`, the activation was 67.3% (active).

For `O=C(CSc1n[nH]c(-c2ccccc2)n1)N1CCCCC1`, the activation was 7.63%.

Take `CCOC(=O)C(Cc1ccccc1)NC(=O)CCc1c(C)nc2c(c(C)nn2-c2ccc(C)c(C)c2)c1C` (stereo not given): the activation was -3.74%.

As for `CC(=O)Nc1ccc(NC(=O)C2CCCN(S(=O)(=O)c3ccc4c(c3)CCCC(=O)N4)C2)cc1` (stereo not given), the activation was 16.8%.

Regarding `COc1cccc(CNC(=O)Cn2ncn3c(cc4ccccc43)c2=O)c1`, the activation is -1.19%.
